Test results taken from the supplement of paper PMC3334620.
Over roughly 33,000 sequences, “E-score (-0.5 to 0.5)” has its median near -0.0034; the highest 2% begin near 0.25. This is one part of a sample in which the highest values are shown more often than they occur.

molecular target: T1, Yap3 (UniProt P38749); assay: PBM E-score (8-mer binding enrichment) (E-score (-0.5 to 0.5)); higher = stronger / more preferred TF binding; conditions: protein concentration: 100 nM; construct: GST-full length
T1 sequence: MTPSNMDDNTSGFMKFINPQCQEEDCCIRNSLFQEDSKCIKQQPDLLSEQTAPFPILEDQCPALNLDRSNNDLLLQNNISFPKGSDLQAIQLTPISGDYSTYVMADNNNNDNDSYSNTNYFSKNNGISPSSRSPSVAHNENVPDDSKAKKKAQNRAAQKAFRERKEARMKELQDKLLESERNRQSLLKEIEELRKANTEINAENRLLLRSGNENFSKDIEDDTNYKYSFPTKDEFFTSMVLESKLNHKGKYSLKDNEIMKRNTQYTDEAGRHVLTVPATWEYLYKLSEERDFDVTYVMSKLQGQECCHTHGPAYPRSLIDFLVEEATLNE
Outline: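 Each ungapped eight-base word and its reverse complement, pooled, received an E-score from the Universal PBM Analysis Suite. Underlying scans, normalised with masliner, recorded fluorescent anti-GST bound to GST-tagged yeast transcription factors. These were applied at about 100-200 nM to universal all-10-mer Agilent arrays double-stranded by primer extension.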

Sequence | PBM E-score
AAGACAAC | 0.267
AAAACTAA | 0.298
AAAATAGA | 0.256
CAATTAGC | 0.085
CATGCACC | -0.191
GGCGCTGA | -0.124
GTTTAGTA | 0.275
GCGCTCAA | -0.131
ATAAAGAA | 0.26
GATATGAA | 0.214
GACAAATA | 0.299
AAATTACC | 0.235
ATATCTCA | 0.268
GAAAAAAC | 0.255
AATGGAAT | 0.275
TACTACTA | 0.223
GTTATGTA | 0.151
AGCCCAGA | -0.0938
AATTTTTA | 0.252
GATTGCGA | 0.108
GTGAGTAA | 0.154
CTTTGTAC | 0.0552
GGAACAAC | 0.157
ATATTACG | 0.412
CTTTAGTA | 0.0328

Sequence | PBM E-score
ACGGTTGC | -0.0961
CATGTAAC | 0.0356
CGAGCCAC | -0.228
AATATTAG | 0.239
AATTACGT | 0.308
CCAGGGAA | -0.188
GTCGGGTA | 0.0387
TTACCTAA | 0.281
CGGATAGC | 0.052
AATTATGA | 0.278
AACTAACA | 0.211
CGTAATGA | 0.241
ACTCTGCC | -0.104
ACCCAAAC | 0.0961
AGTTGAAC | 0.00888
AAGCTGAG | 0.0158
CTTAGTCA | 0.373
CATTATAA | 0.0345
AATATCTG | 0.084
AATGATAA | 0.177
ATAATCAT | 0.344
CTGTAGTA | 0.281
GTACCTAA | -0.0819
GCAGTGTA | 0.0324
CGGTAATA | 0.202

Sequence | PBM E-score
ACCATATG | 0.122
CCTCAAAC | 0.0235
GTATGAAC | 0.0322
GAATTGCA | 0.101
ACGATTTA | 0.312
ACACGGAA | 0.0309
AGCTGTAA | 0.0402
CATATAGC | 0.233
CGAGCATC | 0.00988
ATTTTCTC | 0.0752
CTAAATAA | 0.155
GAATAAAA | 0.178
CCACTAAG | 0.0472
TCTAATCA | 0.185
AAACATAG | -0.0382
GAAGACCA | -0.105
AAAGAAAT | 0.26
ATAAAAGG | -0.011
CTAATGTA | 0.148
AAGAAATT | 0.199
ATTGCTCA | -0.00161
ATTTTAAA | 0.282
AGTCGCAC | -0.233
AATTTCGA | -0.00117
CGTTAGTA | 0.241

Sequence | PBM E-score
ATCTGCCG | 0.101
AATCGAAA | 0.0602
ACAAATAC | 0.293
GCGCGCGA | 0.121
ATAAGCAA | 0.137
TATAAATA | 0.301
CCCAGCAC | -0.123
AATATGTG | 0.273
CTAATATA | 0.235
AAGTACGG | -0.0366
AAGAAGGG | -0.0033
GCTTACGA | 0.219
AGTAGATC | -0.0265
ACATTACA | 0.131
CAATATGA | 0.174
CCACCAGC | -0.0909
AAAAAATG | 0.209
CTCCATAA | -0.0865
ATATCATA | 0.271
CTTTGTAA | 0.27
GATGATTA | 0.0319
GTACGTTA | 0.256
CCATCTAG | -0.112
AAAGAAAA | 0.18
AATTCGCG | 0.0991

Sequence | PBM E-score
GCAATTTA | 0.139
ATGACTAG | 0.07
ACAATACG | 0.0668
CTATCAAA | 0.155
AACGCGCC | -0.0619
ATATAGTA | 0.264
GTGGTAAA | -0.0974
AGGCCACA | -0.191
AATTATCT | 0.237
AAACATAT | 0.305
CGAATTTA | 0.136
ATATTAAT | 0.351
ATACAGAT | 0.11
GTATAGTA | 0.143
ATTTGTCA | 0.313
CGACTCCG | -0.24
GATAACAA | 0.0894
AGATAAGG | -0.0911
TAAAATCA | 0.142
CTTTTAAC | 0.0122
GTACTGAA | 0.117
ACACATAG | -0.0796
GTTTGAGA | -0.0917
ACGTGCTC | -0.0391
GTTGCATA | -0.0298

Sequence | PBM E-score
AGAATTTA | 0.276
ATAATGTC | 0.195
ATATCAAA | 0.244
ATAAGTCA | 0.262
GACTCGTA | -0.126
AAATTAGG | 0.196
TAATATCA | 0.275
AATCGAAG | 0.256
GAAGGCAC | -0.128
GAGGCCAC | -0.223
GCGTTAGA | 0.0241
ACTATATG | 0.193
GACTGAAA | 0.0541
TCTGGCCA | -0.0631
GCAAATTA | 0.262
CGTTTCCA | 0.105
AGCTCAGG | -0.0122
AGTAACTG | 0.0876
TGACGTAA | 0.368
AAAATCCA | 0.28
CGATAACA | 0.097
ACTAATCT | 0.00634
TATGAATA | 0.266
AAGTTGCC | -0.0508
AGAATTAG | 0.0612

Sequence | PBM E-score
CAGGCAAG | -0.0287
GTTATATA | 0.224
GGCGAAAA | 0.256
GTACGTAA | 0.312
AGATTCGC | -0.0247
CACTAATA | 0.225
ATTAATAC | 0.201
AAGTAAAG | 0.103
AACGTAAT | 0.353
CTAATTAC | 0.253
ACCTGGTC | -0.115
GTAATACA | 0.273
ATAATAAC | 0.173
ATGACAAC | 0.189
ACTTTACC | 0.149
AATGATTC | 0.115
ATCACTCG | 0.0758
TATATGAA | 0.203
AATTCGCT | 0.289
GAAATGCC | 0.0869
GTGATTTA | 0.261
CAAGGGAC | -0.0565
ATTGGGGC | -0.0386
AAAATCAA | 0.19
CACCAGAG | -0.215

Sequence | PBM E-score
AGAGCCAG | -0.175
AATCGCGT | 0.156
GTCTGCAA | -0.0254
CAAATAAA | 0.197
AAGATACA | 0.262
ATTACGCA | 0.233
ATATTATA | 0.186
ATAATGTA | 0.292
GTTATTGA | 0.117
CATAATTC | 0.23
GTCTTGAA | 0.0256
GATTATAA | 0.244
CTCCAGGC | -0.0968
ACAGACAC | -0.0498
TACGAAAA | 0.144
GAGGGGCA | -0.299
GATTTCAA | 0.0767
AAAAATAC | 0.14
CGTGCACC | -0.0988
CCTACTAC | -0.17
ACTGACCG | -0.0919
AAGTCTCC | -0.0848
GCTAATGA | 0.0606
ACAAGTTA | 0.16
ATGCGAAA | 0.13

Sequence | PBM E-score
CTAAATAC | 0.0333
ACATTGTG | 0.0748
ACGCTCAC | -0.0296
AAAGGTCG | -0.0514
CTGTGCCA | -0.119
ACAGAGGT | -0.0174
GTCGCGAA | -0.0136
CATTCAAC | -0.065
AGAAGTCG | 0.0232
AATTGGTA | 0.158
GCTGCATA | 0.0463
CATGCGCA | 0.0286
CGTGAACC | -0.157
CGGCGTAC | -0.15
ATTACGAG | 0.228
GTCCATAA | -0.0433
AATAAATG | 0.216
AACCAGCG | -0.0042
CTTTATAC | 0.114
CCAATTTA | 0.258
ATTAGGTA | 0.167
AGTAATAC | 0.113
CACCACGG | -0.366
CACGGATA | 0.291
GAAGACGC | -0.0463

Sequence | PBM E-score
ATTTTTAC | 0.0674
AAGAGAGC | -0.218
ACCAGAGG | -0.119
ACTGGTAA | 0.184
AACGATAC | 0.0446
GGAAAGCA | 0.018
ATTACCGG | -0.0144
ATACATTA | 0.266
CCTTAAAG | 0.06
AATGGAAG | 0.105
CCAACATA | 0.305
ACTAATTA | 0.362
CGACCCAC | -0.219
ACAGCAGG | -0.126
GGAGCCTA | -0.0407
AAAGAGAT | -0.0227
CGGGCCTA | -0.255
AAGGTATC | -0.00987
CTGGTTGA | -0.256
CCCCACTA | -0.135
ATTTTCAC | 0.174
ATCAGAGG | -0.132
ACGTAAGA | 0.23
GAAATCAA | 0.0981
ATACGGAA | 0.185

Sequence | PBM E-score
TCGGATAA | 0.143
CGCTACTC | -0.112
ATGAAAAT | 0.209
ATCAATAC | 0.11
AAATTATT | 0.275
ATGTAGCA | -0.00878
AACAGAAA | 0.157
AAGATAAC | 0.111
ACCGCAAA | 0.109
ATTCGTAA | 0.292
ACTAAGAA | 0.205
ATAAATAA | 0.307
GTAGTCAA | -0.0796
AAGTGGGT | 0.0584
GACAGCTA | -0.119
CATAGTTA | 0.0154
ATTTTCCG | 0.325
ATTGAGCA | 0.105
GTAATAGA | 0.223
ATCATATC | 0.193
CATGTGGC | 0.0138
AACACGAT | 0.0988
AATGATAC | 0.264
AATGCAAG | 0.0231
CACAAATA | 0.152

Sequence | PBM E-score
AATTTGCG | 0.0563
TGTAGAAA | 0.0253
GTGACTAA | 0.262
CCAAGAAA | -0.00981
AATTGGGG | -0.023
CCAGTAAG | -0.0333
GCTCTGTA | -0.055
GTGAGCTA | 0.0321
CGATATCC | 0.146
AATTATTG | 0.195
TCCGCAAA | 0.0357
ACGAAAAG | 0.153
AGATTAAT | 0.194
ACGTAACG | 0.208
GCTGAAAC | -0.0804
AATGCGCG | 0.178
GCCCACAA | -0.141
GAAACGAA | 0.255
CAAACTCC | -0.0365
ATAAATTG | 0.312
AATCTCAA | 0.134
CTATATTA | 0.325
AACTATAT | 0.309
ATCGTGGG | 0.11
GGCGAAAC | 0.0862

Sequence | PBM E-score
CAATCAAC | 0.217
TCCGGTCA | 0.00023
ATATTATC | 0.149
CTCCCTCA | -0.122
CTAGAGAG | -0.139
GGCGGGGA | 0.233
ATTTTAAC | 0.149
ATAGAAAA | 0.217
CCAAAATA | 0.211
GCTTATTA | 0.232
ATCTTGCA | 0.151
CTATTAAA | 0.135
CTCGAACC | -0.0728
AATAATTG | 0.203
AAAAGTTA | 0.195
ATCACGTC | 0.16
AATGAGTA | 0.33
GAATAAGA | 0.109
AGAACAAA | 0.291
CGCTGCTC | -0.133
CAATATCA | 0.167
AATATTGC | 0.202
CGATGGCA | -0.145
TACCACAA | 0.123
AATCAGAA | 0.0468

Sequence | PBM E-score
ACAATTAC | 0.203
GAATTTCC | 0.277
AGAAATTG | 0.266
ATTATCAC | 0.282
CCCCAACA | -0.111
GAAAAAAA | 0.287
ATGGGAGG | -0.0823
ACCGCGAA | -0.00285
AATAACAG | 0.149
ATACTTCG | -0.0772
ACGCCGCG | -0.0869
ATCTACTA | 0.185
ACCAAATG | 0.0905
TATTGACA | 0.0463
CATTACGA | 0.149
CGCACATA | -0.0836
GTGTAAGA | -0.0287
ACAAAAAA | 0.234
GCCTAATA | 0.0577
